Assay results published in PubChem BioAssay AID651588 (Broad Institute, 2012).
Entries with a potency or affinity are not part of this list. Activity calls are given as the source filed them.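 How the source made its calls: active means compounds lowering reporter light with a fitted half-maximal concentration no more than twice the top tested dose; inconclusive means flat response with inhibition between 30 and 70%, or poor fit; inactive means rising signal, flat response, or weak potency.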

Assay: TRPM1 promoter luciferase reporter signal decrease, dose response, MITF inhibitor project, cell-based, SK-MEL-5, dry powder, set 9 (AID 651588)

Row | Compound | outcome
1 | Cc1ccc(NC2=CC(=O)c3ccccc3C2=O)cc1 | inactive
2 | O=C1C=C(Nc2ccccc2)C(=O)c2ccccc21 | inactive
